Results reported in PubChem BioAssay (NCI).
About 83,000 compounds went through this panel and 20% of them were active in at least one assay; those are over-represented in the sample as a whole.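 Assay: single dose, 48 h. Readout: percent growth (0 = no net growth; negative = cell death). Active: <10.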 Values without a mark were called inactive. The source made the active and inactive calls.

Columns and labels:
Assay in all cases: NCI-60 one-dose screen, 48 h (100 = growth as untreated, 0 = no growth, -100 = all killed)
Conditions in all cases: 10 µM unless noted
SK-MEL-2 melanoma = system: SK-MEL-2 melanoma
EKVX NSCLC = system: EKVX NSCLC
SN12C renal = system: SN12C renal
UO-31 renal = system: UO-31 renal
TK-10 renal = system: TK-10 renal
ACHN renal = system: ACHN renal
CAKI-1 renal = system: CAKI-1 renal
A498 renal = system: A498 renal
CCRF-CEM leukemia = system: CCRF-CEM leukemia
MOLT-4 leukemia = system: MOLT-4 leukemia

Row | Structure (SMILES) | growth (SK-MEL-2 melanoma) | growth (EKVX NSCLC) | growth (SN12C renal) | growth (UO-31 renal) | growth (TK-10 renal) | growth (ACHN renal) | growth (CAKI-1 renal) | growth (A498 renal) | growth (CCRF-CEM leukemia) | growth (MOLT-4 leukemia)
1 | COc1ccc(C(=O)/C=C/c2c(C(F)(F)F)nc3ccccn23)cc1OC | 31.3% | 8.13% (active) | 16.1% | 25.9% | 29.9% | -41.1% (active) | -5.18% (active) | 65.8% | 14.9% | 7.14% (active)
2 | Cn1cc(-c2ccc3nc(-c4ccc(CC(=O)ONc5cc(C(C)(C)C)on5)cc4)cnc3c2)cn1 | 13% | 39.2% | 26.1% | 20.9% | 21.3% | 13.4% | 6.91% (active) | 15.6% | 38.8% | 11.6%
3 | CC1CCc2c(C(=O)Nc3ncc(Cc4cccc([N+](=O)[O-])c4)s3)csc2C1 (stereo not given) | 52.7% | 25.6% | 41.7% | 32.4% | 46.7% | 30.5% | 19.2% | 10.7% | 16.8% | 26%
4 | COc1ccc2cc1Oc1ccc(cc1)C[C@H]1c3c(cc4c(c3Oc3cc5c(cc3OC)CCN(C)[C@@H]5C2)OCO4)CCN1C | 69.9% | 75.1% | 60.3% | 60.6% | 44.8% | 63% | 70.8% | 32.2% | 21% | 31.5%
5 | N=C(N)c1ccc(-c2ccc(-c3ccccc3)o2)cc1 | -86.6% (active) | -18.1% (active) | -39.5% (active) | -82.2% (active) | -77.4% (active) | -65.9% (active) | -1.49% (active) | -21.9% (active) | -39.4% (active) | -56.2% (active)
6 | CCOC(=O)c1c(NC(=O)c2cccc(C(F)(F)F)c2)sc2c(CN(C)C)c(O)ccc12 | 108% | 98.8% | 90% | 48.9% | 113% | 45.5% | 71.1% | 82% | 9.93% (active) | 43.4%
7 | CC(C)Cn1cnc2c(=O)[nH]c(N)nc21 | 87.9% | 101% | 98.9% | 94.4% | 88.6% | 106% | 95.4% | 94.1% | 107% | 92.4%
8 | O=C(c1ccncc1)N1N=C(c2ccc(Cl)cc2)C[C@H]1c1cn(-c2ccccc2)nc1-c1ccccc1 | 110% | 87.2% | 86.6% | 90.1% | 109% | 70.8% | 65.4% | 102% | 78.9% | 70.8%
9 | CSc1nnc(-c2cc3c([nH]c4ccccc43)c(-c3cccc(O)c3)n2)n1-c1ccccc1 | 12.9% | 45.8% | 43.7% | 39.7% | 62.2% | 36.3% | 44.6% | 25.5% | 21.8% | 26.6%
10 | CCCCCN1C(=O)/C(=c2\sc3n(c2=O)C2C(NN=3)N(CC)C(=O)N2CC)c2ccccc21 (stereo not given) | 21.3% | 26.3% | -50.5% (active) | -40.8% (active) | 19.9% | 2.83% (active) | 7.55% (active) | -27.8% (active) | -15.6% (active) | 4.79% (active)
11 | N#Cc1c(-c2ccccc2)cc(-c2ccc(Nc3nc(Nc4ccc(Cl)cc4)nc(Nc4ccc(Cl)cc4)n3)cc2)nc1N | 34% | 9.99% (active) | 50.2% | -82.4% (active) | -60.1% (active) | -32.5% (active) | 20.1% | 81.8% | 4.06% (active) | 4.72% (active)
12 | Cc1cn(-c2cc(NC(=O)c3cncc(C#Cc4cnc(N)c5ncccc45)c3)cc(C(F)(F)F)c2)cn1 | 6.39% (active) | 85.1% | 58.3% | 25.4% | 90.3% | 73.4% | 92% | 60.7% | 32.5% | 34.7%
13 | CNC(=O)c1[nH]cc(-c2ccc(OC)cc2)c1-c1cc(OC)c2c(c1OC)OCO2 | 105% | 96.8% | 96.8% | 82.9% | 108% | 97.7% | 83.6% | 109% | 101% | 109%
14 | Nc1ncc(-c2ccc3ncnc(Nc4cccc(Cl)c4)c3c2)cn1 | 50.1% | 1.79% (active) | 45.9% | 26.2% | -14.8% (active) | 21.5% | 25.6% | -9.82% (active) | 40.5% | 21.7%
